Reference: PubChem BioAssay (Tox21)
Results filed as inconclusive are left out. Activity calls are given as the source filed them. Unless noted, the call rests on the fitted dose curve; in most records, active means well fitted curve in the direction sought with a large enough effect in the repeat runs; inconclusive means weak or mixed curves; inactive means no such curve, though single readings can be large; an effect the other way counts as inactive or inconclusive.

Key:
[1] = qHTS assay to identify small molecule antagonists of the vitamin D receptor (VDR) signaling pathway - cell viability counter screen (AID 743225); further: nearly all actives have a fitted effect of over 50% in size
Method in brief: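 Compounds were pinned onto VDR-bla HEK 293T cells together with 1-alpha,25-dihydroxyvitamin D3 at 3 nM final. After 16 h at 37C and 5% CO2 plus the reporter readout, cell viability was measured by CellTiter-Glo luminescence (30 min, room temperature).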

[2] = qHTS assay to identify small molecule agonists of the NFkB signaling pathway (AID 1159509; active means well fitted curve in the direction sought with a large enough effect in the signal ratio in the repeat runs, not every such curve was filed as active; the % refers to the signal ratio; further: series mostly up to about 61 µM)
Method in brief: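 NFkB-bla ME-180 cells carry a beta-lactamase reporter under an NF-kB response element. They were plated overnight, then exposed to compounds for 5 h at 37 C. Read-out is LiveBLAzer FRET after 1.5 hr at room temperature (405 nm excitation; 460/530 nm emission).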

[3] = qHTS assay to identify small molecule agonists of the NFkB signaling pathway - cell viability counter screen (AID 1159515; calls by dose curve; further: series mostly up to about 61 µM; nearly all actives have a fitted effect of over 55% in size)
Method in brief: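 5 hr compound treatment of NFkB-bla ME-180 cells (2,000/well, seeded overnight beforehand), followed by reporter substrate for 1.5 hr. CellTiter-Glo added afterward; luminescence after 30 min RT.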

[4] = qHTS assay to identify small molecule agonists of the endoplasmic reticulum stress response signaling pathway (AID 1159516; active means well fitted activation curve with a large enough effect in the signal ratio in the repeat runs, not every such curve was filed as active; the % refers to the signal ratio)
Method in brief: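 Reporter HeLa cells (ESRE-beta-lactamase) underwent 5 hr compound incubation at 37 C and 5% CO2 in quantitative HTS format. Detection followed 2 hr of FRET substrate loading at room temperature.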

[5] = qHTS assay to identify small molecule agonists of the endoplasmic reticulum stress response signaling pathway - cell viability counter screen (AID 1159517; calls by dose curve;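 further: HeLa cells carrying an ER stress response element beta-lactamase reporter; series mostly up to about 61 µM; nearly all actives have a fitted effect of over 50% in size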)
Method in brief: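 ESRE-bla HeLa cells, 1,500 per well, seeded overnight then treated with compounds for 5 hr at 37 C. After the beta-lactamase read, viability in the same wells is measured by CellTiter-Glo luminescence after 30 min at room temperature.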

[6] = biological target: Nuclear receptor ROR-gamma (Homo sapiens) (UniProt P51449); assay: qHTS assay to identify small molecule antagonists of the retinoid-related orphan receptor gamma (ROR-gamma) signaling pathway (AID 1159521;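 further: CHO cells with doxycycline inducible ROR-gamma driving an RORE luciferase reporter; top concentration of the series differs between compounds; nearly all actives have a fitted effect of over 50% in size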)
Method in brief: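 Test compounds were applied to Tet-on RORγ CHO cells 2 h ahead of doxycycline hyclate (1 uM final). Luciferase reporter activity was quantified by luminescence after 16 h at 37 C and 5% CO2.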

[7] = qHTS assay to identify small molecule agonists of the AP-1 signaling pathway - cell viability counter screen (AID 1159525; calls by dose curve; further: nearly all actives have a fitted effect of over 55% in size)
Method in brief: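 AP-1-bla ME-180 cells in Opti-MEM with 0.5% dialyzed FBS, compound exposure 5 h at 37 C in 15-point titration. Viability read in the same wells as ATP content by CellTiter-Glo luminescence, normalised to tetra-n-octylammonium bromide and DMSO controls.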

[8] = qHTS assay to identify small molecule agonists of the AP-1 signaling pathway (AID 1159526; calls by dose curve)
[9] = biological target: Retinoic acid receptor RXR-alpha (Homo sapiens) (UniProt P19793); assay: qHTS assay to identify small molecule agonists of the RXR signaling pathway (AID 1159527; calls by dose curve; further: nearly all actives have a fitted effect of over 35% in size)
Sequence of Retinoic acid receptor RXR-alpha (Homo sapiens) (P19793 whole entry, looked up): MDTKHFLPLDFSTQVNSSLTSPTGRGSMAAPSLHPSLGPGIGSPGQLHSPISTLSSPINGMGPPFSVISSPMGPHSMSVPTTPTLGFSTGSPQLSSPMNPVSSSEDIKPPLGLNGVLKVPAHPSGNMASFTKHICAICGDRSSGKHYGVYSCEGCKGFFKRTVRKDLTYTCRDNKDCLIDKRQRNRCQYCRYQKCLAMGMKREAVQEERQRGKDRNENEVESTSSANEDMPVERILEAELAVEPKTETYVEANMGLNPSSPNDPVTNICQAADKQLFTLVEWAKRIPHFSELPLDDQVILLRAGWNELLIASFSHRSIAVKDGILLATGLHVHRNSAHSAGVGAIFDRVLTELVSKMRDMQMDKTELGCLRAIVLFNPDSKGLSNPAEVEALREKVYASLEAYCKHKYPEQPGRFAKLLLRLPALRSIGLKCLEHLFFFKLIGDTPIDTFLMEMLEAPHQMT
Method in brief: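 Using 9-cis retinoic acid as the reference agonist, chemicals were tested in HEK 293T cells […] for 16 hr; substrate loading lasted 2 hr at room temperature.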

[10] = qHTS assay to identify small molecule agonists of the RXR signaling pathway - cell viability counter screen (AID 1159529); further: series mostly up to about 77 µM; nearly all actives have a fitted effect of over 50% in size
Method in brief: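 Compounds dissolved in DMSO were pinned onto HEK 293T cells carrying a beta-lactamase reporter under RXR-alpha control and incubated 16 hr. Cytotoxicity was then quantified by CellTiter-Glo luminescence.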

[11] = qHTS assay to identify small molecule antagonists of the retinoid acid receptor (RAR) signaling pathway - cell viability counter screen (AID 1159551); further: nearly all actives have a fitted effect of over 35% in size
Method in brief: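 Seed C3RL4 cells; next day add compound, then retinol to 1 uM final; incubate 6 h at 37 C; add CellTiter-Glo; read luminescence after 30 min at RT.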

[12] = qHTS assay to identify small molecule antagonists of the retinoic acid receptor (RAR) signaling pathway (AID 1159552; further: nearly all actives have a fitted effect of over 50% in size)
Method in brief: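 Test chemicals and DMSO controls were pin-transferred onto C3RL4 cells a day after seeding; retinol (1 uM final) followed at once. Luminescent reporter output was quantified after 6 hr of co-incubation and 30 min with detection reagent.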

[13] = qHTS assay to identify small molecule agonists of the retinoic acid receptor (RAR) signaling pathway (AID 1159553)
Method in brief: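 Activation of retinol signaling was monitored via a RARE luciferase reporter in C3RL4 cells. After 6 hr compound treatment at 37 C, detection reagent was added for 30 min at room temperature before luminescence reading.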

[14] = qHTS assay to identify small molecule agonists of the vitamin D receptor (VDR) signaling pathway - cell viability counter screen (AID 743224)
Method in brief: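 Here cell health was gauged by luminescent ATP detection (CellTiter-Glo, 30 min RT) in VDR-bla cells that had been incubated with test compounds for 16 h at 37C and 5% CO2.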

[15] = qHTS assay to identify small molecule antagonists of the estrogen related receptor (ERR) signaling pathway - cell viability counter screen (AID 1224818);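 further: series mostly up to about 46 µM; viability measured after 17.5 h of compound exposure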
Method in brief: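 In the same ERR cell assay, compound-treated wells (17.5 h, 37 C) were multiplexed with a fluorogenic viability reagent, CellTiter-Fluor, read after 30 min to flag cytotoxic substances.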

[16] = qHTS assay to identify small molecule antagonists of the estrogen related receptor signaling pathway with the pleiotropic PPARgamma coactivator (PGC) cell viability counter screen (AID 1224822; further: series mostly up to about 46 µM)
Method in brief: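 Compounds in DMSO, with positive and negative controls, were applied to PGC/ERR cells (2,000/well) and left 17.5 h at 37 C before CellTiter-Fluor detection.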

[17] = qHTS assay to identify small molecule antagonists of the retinoid-related orphan receptor gamma (ROR-gamma) signaling pathway - cell viability counter screen (AID 1159520); further: nearly all actives have a fitted effect of over 50% in size
Method in brief: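 Tet-on ROR gamma CHO cells were given compounds for 2 hr, then doxycycline hyclate at 1 uM final, and incubated 16 hr at 37 C. Viability was measured as ATP content by CellTiter-Glo luminescence.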

[18] = qHTS assay to identify small molecule agonists of the estrogen related receptor (ERR) signaling pathway (AID 1224820)
Method in brief: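 ERR reporter cell line (from NTP), 2,000 cells/well, incubated 6 h before compound addition, then 18 h at 37 C. Luminescence measured 30 min after One-Glo reagent at room temperature.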

[19] = tested on: estrogen-related receptor alpha (ERRalpha) with PGC-1alpha coactivator, human; assay: qHTS assay to identify small molecule antagonists of the estrogen related receptor signaling pathway with the pleiotropic PPARgamma coactivator (PGC) (AID 1224821; calls by dose curve)
Method in brief: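 PGC/ERR reporter cell line, plated 6 h before compound addition, then exposed 18 h at 37 °C. Luciferase activity read by luminescence 30 min after One-Glo addition; decrease indicates antagonism.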

Measured: Potency

CN(C(=O)c1c(O)c2ccccc2n(C)c1=O)c1ccccc1
inactive: [1] | [2] | [3] | [4] | [5] | [6] | [7] | [8] | [9] | [10] | [11] | [12] | [13]

c1ccc(CC2=NCCN2)cc1
inactive: [14] | [1] | [2] | [3] | [4] | [5] | [6] | [7] | [8] | [9] | [10] | [11] | [12] | [13]

OC(CCN1CCCCC1)(c1ccccc1)C1CC2C=CC1C2 (stereo not drawn)
inactive: [1] | [2] | [3] | [4] | [5] | [6] | [7] | [8] | [9] | [10] | [11] | [12] | [13] | [15] | [16]

CCCCCSCCCCC
inactive: [14] | [1] | [2] | [3] | [4] | [5] | [6] | [7] | [8] | [9] | [10] | [11] | [12] | [13]

Nc1c[n+](N2CCOCC2)no1
inactive: [1] | [2] | [3] | [4] | [5] | [17] | [6] | [7] | [8] | [9] | [10] | [11] | [12] | [13]

NS(=O)(=O)c1cc2c(cc1Cl)NC(C1CC3C=CC1C3)NS2(=O)=O (stereo not drawn)
inactive: [14] | [1] | [2] | [3] | [4] | [17] | [6] | [7] | [8] | [9] | [10] | [11] | [12] | [13] | [15] | [16]

O=C(CCCN1CCC(O)(c2cccc(C(F)(F)F)c2)CC1)c1ccc(F)cc1
inactive: [14] | [1] | [2] | [3] | [4] | [5] | [6] | [7] | [8] | [9] | [10] | [11] | [12] | [13] | [15] | [18] | [19] | [16]

CN1N=C(C(N)=O)CCC1=O
inactive: [14] | [1] | [2] | [3] | [4] | [5] | [6] | [7] | [8] | [9] | [10] | [11] | [12] | [13]
